Data: PubChem BioAssay AID2783 (National Center for Advancing Translational Sciences (NCATS), 2010)
Inconclusive results are not listed. Calls follow the shape of the dose curve; as a rule, active = well fitted inhibition curve with a large enough effect in the polarisation, with a control signal flat (not every such curve was filed as active); inconclusive = small, poorly fitted or top-dose-only effect, or effect the other way, or a change in a side signal; inactive = no such curve, though single readings can be large or run the other way; the % refers to the polarisation. Where a SMILES comes first, the peptide text is derived from it. Bridges are numbered along the chain shown (N, C = ends). [ ]: non-standard residue; d: D form. The star is where a group is joined. ξ: configuration not given here. ξDab(CH2SO3H) = NC(CCNCS(=O)(=O)O)C(=O)O; Heptanoyl(6-Me) = CC(C)CCCCC(=O)*; Dab = NCC[CH](N)C(=O)O

biological target: Menin (Homo sapiens) (UniProt O00255); experiment: Confirmation of Inhibitors Targeting the Menin-MLL Interaction in MLL Related Leukemias: Competition With Fluorescein Labeled MLL-derived Peptide; conditions: Fluorescence polarization, fluorescein-MLL peptide displacement from menin; series mostly up to 100 µM; activity change, negative = inhibition: at the top concentration
% is scaled to controls: 0 for no effect and ±100 for the full control effect.

Sequence of Menin (Homo sapiens) (O00255 whole entry, looked up): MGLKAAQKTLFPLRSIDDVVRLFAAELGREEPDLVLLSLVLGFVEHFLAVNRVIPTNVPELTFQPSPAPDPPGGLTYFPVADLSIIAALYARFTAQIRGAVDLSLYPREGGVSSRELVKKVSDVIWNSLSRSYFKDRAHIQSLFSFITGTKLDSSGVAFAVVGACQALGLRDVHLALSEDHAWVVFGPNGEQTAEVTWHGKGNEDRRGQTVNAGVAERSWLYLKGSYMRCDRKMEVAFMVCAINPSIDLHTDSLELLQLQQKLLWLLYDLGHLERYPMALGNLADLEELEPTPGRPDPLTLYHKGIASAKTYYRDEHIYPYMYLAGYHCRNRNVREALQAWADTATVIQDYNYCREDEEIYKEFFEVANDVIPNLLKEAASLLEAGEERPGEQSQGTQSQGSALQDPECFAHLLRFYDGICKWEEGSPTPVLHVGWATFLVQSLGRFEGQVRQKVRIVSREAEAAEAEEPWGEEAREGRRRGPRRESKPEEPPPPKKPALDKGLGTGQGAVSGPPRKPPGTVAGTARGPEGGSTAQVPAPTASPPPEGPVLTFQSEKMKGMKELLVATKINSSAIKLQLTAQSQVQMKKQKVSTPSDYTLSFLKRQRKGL

Activity change, negative = inhibition, inactive:
COC(=O)C1[C@H]2SC(C)(C)C(C(=O)OC)N2C(=O)N1Cc1nc2ccccc2s1 (some centres undefined) -3.37%, Cn1c(=O)n(C)c2cc3[nH]cnc3cc21 3.61%, O=C(NCC1CCCO1)c1ccc(OC2CCN(C(=O)C3CC3)CC2)cc1 (centres undefined) 2.79%, Cc1cc(N2CCOCC2)nc2ccc(Cl)cc12 4.05%, O=C(Nc1cc(Br)ccc1O)c1cc(-c2cccs2)on1 3.78%, COc1ccc(NC2=C(NCCO)C(=O)c3ccccc3C2=O)cc1 3.49% [at 288 µM], Fc1ccccc1C1c2cccn2CCN1C(=S)Nc1ccc(Br)cc1 (centres undefined) -9.36%, COc1ccccc1CNCC(=O)Nc1ccc(C#N)cc1 -3.17% [at 288 µM], CCc1ccc(CNC(=O)CCS(=O)(=O)Cc2ccccc2F)cc1 -4.29%, COc1cnc(-c2ccccn2)nc1N(C)c1ccccc1 1.97%, Cc1c(C(=O)OCC(=O)Nc2ccc(S(N)(=O)=O)cc2)oc2c1ccc1ccccc12 16.6%, COc1ccc2[nH]c(=O)c(CN(Cc3cccs3)C(=S)Nc3cccc(C)c3)cc2c1 -11.2%, CC(=O)N1CCCc2cc(S(=O)(=O)N3CCCC(C(=O)N4CCN(c5ccccc5)CC4)C3)ccc21 (centres undefined) 1.86%, Cc1ccc(F)c(C2C3C=CCC(C)C3C(=O)N2Cc2ccccc2)c1 (centres undefined) 10.6%, COc1ccc(-c2cc(-c3ccc(C)cc3)n[nH]2)c(O)c1 2.76% [at 288 µM], COc1ccc(S(=O)(=O)Nc2cc(SCC(=O)O)c(O)c3ccccc23)cc1 0.163% [at 288 µM], Cc1ccc(NC(=O)CN2C(=O)S/C(=C\c3ccc(C(=O)O)cc3)C2=O)cc1 -14.2%, O=C(CSc1nnc(-c2c[nH]c3ccccc23)o1)c1ccc(-c2ccccc2)cc1 3.72%, O=C1NC(=S)N/C1=C/c1ccc2ccccc2c1 49.6% [at 288 µM], C=C(C)CNC(=S)Nc1cccc2cnccc12 -5.17%, CC(c1ccncn1)N(C)Cc1nc(-c2ccc(C(F)(F)F)cc2)no1 (centres undefined) -10.2%, O=[N+]([O-])CC(c1ccccc1)P(=O)(c1ccccc1)c1ccccc1 (centres undefined) -4.21%, O=C1C(Cl)=C(NCCN2CCOCC2)C(=O)c2ncccc21 3.66% [at 288 µM], CCOC(=O)N1CCN(Cc2nnc(-c3ccccc3C)o2)CC1 -11.6%, O=C(C1CCCN(Cc2cccc(Cl)c2)C1)N1CCCCC1 (centres undefined) -5.74%, C=CCN(CC=C)S(=O)(=O)c1ccc(NC(=S)NC(=O)/C=C/c2cccc3ccccc23)cc1 -6.4%, COc1ccc(C2Nc3ccc4ccccc4c3-c3c2c(=O)oc2ccccc32)cc1 (centres undefined) -7.64%, O=C(CC(=O)c1ccccc1)Nc1cc(C(F)(F)F)ccc1Cl 2.38%, CC(=O)O[C@H]1CSC[C@H]1NC(=O)c1ccccc1 -0.821%, Cc1ccc(C(=O)Sc2cccccc2=O)cc1 0.406% [at 288 µM], CCC(C)C1NC(=O)C(CCNCS(=O)(=O)O)NC(=O)C(NC(=O)C(CCNCS(=O)(=O)O)NC(=O)C(NC(=O)C(CCNCS(=O)(=O)O)NC(=O)CCCCC(C)C)C(C)O)CCNC(=O)C(C(C)O)NC(=O)C(CCNCS(=O)(=O)O)NC(=O)C(CCNCS(=O)(=O)O)NC(=O)C(C(C)CC)NC1=O (centres undefined) ({Heptanoyl(6-Me)}-[ξDab(CH2SO3H)]T[ξDab(CH2SO3H)][Dab][ξDab(CH2SO3H)]II[ξDab(CH2SO3H)][ξDab(CH2SO3H)]T; lactam 4-C; configuration not given here) -14.6%, O=C(N1CCOCC1)N1CCN(S(=O)(=O)c2ccc(Cl)cc2)CC1 -4.6%, O=C(Nc1nnc(-c2ccccc2SCc2ccccc2)s1)Nc1ccccc1F -5.58%, CCc1oc2ccccc2c1C(=O)c1cc(Br)c(O)c(Br)c1 -17.9%
